# Source: the supplement of paper PMC3334620
# In all, about 33,000 sequences were measured (“E-score (-0.5 to 0.5)”: median about -0.01, highest 2% from about 0.26 on). The list comes from a sample in which the highest values are over-represented; it also holds similar and randomly drawn sequences.
# Biological target: Ste12 (UniProt P13574)
# Assay: PBM E-score (8-mer binding enrichment) (E-score (-0.5 to 0.5)); higher = stronger / more preferred TF binding
# Conditions: protein concentration: 200 nM; construct: GST-DNA-binding domain
# Experimental: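 Universal 'all 10-mer' protein binding microarrays (Agilent AMADID 015681) probed with GST-tagged S. cerevisiae TFs (full-length or DBD) made by in vitro transcription/translation (PURExpress), about 100-200 nM. Bound TF was detected with fluorescent anti-GST. Each ungapped 8-mer (which stands for itself and its reverse complement) is scored by the PBM enrichment score (E-score), a modified Wilcoxon-Mann-Whitney statistic from -0.5 to +0.5, computed with the Universal PBM Analysis Suite. Scale: above 0.35 generally sequence-specific binding.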
# Sequence of UniProt P13574 (P13574 whole entry): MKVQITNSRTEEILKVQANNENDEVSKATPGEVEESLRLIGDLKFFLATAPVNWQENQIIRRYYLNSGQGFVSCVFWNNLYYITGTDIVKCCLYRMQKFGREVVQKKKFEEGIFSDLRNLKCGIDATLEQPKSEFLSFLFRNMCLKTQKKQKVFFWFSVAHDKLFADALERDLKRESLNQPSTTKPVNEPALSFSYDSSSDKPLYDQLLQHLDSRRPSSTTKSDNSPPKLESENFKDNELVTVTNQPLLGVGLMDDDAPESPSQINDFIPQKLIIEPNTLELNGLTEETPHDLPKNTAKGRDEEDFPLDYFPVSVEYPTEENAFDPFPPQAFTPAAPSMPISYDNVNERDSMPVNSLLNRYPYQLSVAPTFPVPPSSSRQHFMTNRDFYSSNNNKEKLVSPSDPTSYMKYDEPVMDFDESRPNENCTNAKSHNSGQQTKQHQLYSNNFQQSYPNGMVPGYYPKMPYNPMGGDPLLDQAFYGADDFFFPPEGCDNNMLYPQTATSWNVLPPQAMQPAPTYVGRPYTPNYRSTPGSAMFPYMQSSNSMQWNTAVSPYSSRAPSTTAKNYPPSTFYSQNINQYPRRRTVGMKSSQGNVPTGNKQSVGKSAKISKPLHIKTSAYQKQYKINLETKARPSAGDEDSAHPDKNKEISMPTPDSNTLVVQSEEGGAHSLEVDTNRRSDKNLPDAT
row,Sequence,PBM E-score
1,CTAGGGCC,-0.187
2,GACGTCAC,-0.136
3,AACAATTG,-0.0846
4,GGGTTCAC,-0.0147
5,GCCCGCCA,-0.0776
6,GCGTCTCA,0.166
7,CAATATAA,0.316
8,ACGTTACA,0.164
9,GCCCGATA,-0.0773
10,GTGTTCGA,0.0597
11,CACGAAAC,0.266
12,ATCATTAA,0.298
13,CGATTTAA,0.1
14,ACTGTTTC,0.289
15,ATTGGTAC,0.00439
16,ACAACTTA,0.053
17,ATAGATCG,0.0199
18,CCTAGAAA,0.144
19,AATATTAA,0.327
20,AACACTCG,0.0544
21,GTATTAAA,0.166
22,CATTGAAA,0.247
23,CTTTAAAA,0.266
24,AACTTTTA,0.228
25,ATGATTGC,0.146
26,CCAATCCA,-0.0476

row,Sequence,PBM E-score
1,ACTCTGCT,-0.0783
2,AGAAGCAA,0.153
3,GTGAAAAA,0.232
4,CAGTTTTC,0.105
5,CTTATTTA,0.171
6,ATCGAAAC,0.324
7,ATTTTACC,0.277
8,CAGTAGGG,-0.176
9,GAGGTAAC,0.0397
10,CGTATACA,0.306
11,AAGAATGA,0.209
12,ATGTGCTG,0.133
13,ATAATTTG,0.212
14,AGATTAGA,0.00999
15,CAAAATAC,0.115
16,TGAAAAAA,0.293
17,GCTTGACA,0.0364
18,AAAATATT,0.266
19,AGTTGAAA,0.19
20,AAAGTTTA,0.199
21,ATAGTTTA,0.0232
22,ATTAAATG,0.19
23,ACGCGCGC,0.122
24,GGTCCATA,-0.111
25,AATGTAAT,0.187
26,GATGGTTA,-0.0584

row,Sequence,PBM E-score
1,AAAATAAC,0.2
2,AATCAACA,0.29
3,GAAAACGA,-0.0839
4,CACAATAG,0.227
5,CATTCGAA,0.11
6,AAACATAC,0.241
7,GGAAGGGA,-0.106
8,ACTAATAT,0.288
9,GGACATAA,0.0357
10,TGTTCAAA,0.17
11,TACCTGGA,-0.0387
12,CGGCGAAC,0.0131
13,CCTAATGA,0.13
14,GCGCGCGA,0.154
15,ATCTAAAT,0.172
16,CAAAAGAC,0.0341
17,TAGTAAAA,0.211
18,ACGCGAGC,-0.151
19,ACTGGTTG,0.0694
20,CAAAAACA,0.153
21,ATCCGATG,0.277
22,GAAACCAA,0.355
23,GCAAAGCC,-0.185
24,ATCCGAAA,0.185
25,TCCGCCCA,-0.107
26,GAACGGTA,-0.17

row,Sequence,PBM E-score
1,AAGATGAA,0.18
2,CGCGCTAC,0.00148
3,CTGTCTCA,0.158
4,ATACCAGG,0.0311
5,AGGTGGGA,-0.049
6,AGGAAAAA,0.16
7,ACTAGTTA,0.027
8,AACCTAAA,0.324
9,AGAACAAT,0.247
10,AGCTGAAA,0.264
11,CAAACATA,0.23
12,GCCACCCA,-0.106
13,ATCCAATG,-0.165
14,CAACACTA,0.0388
15,GTTTAATA,0.179
16,ATTTTTTA,0.331
17,CCCACCCG,0.358
18,AGAAAAAC,0.146
19,GCTTGAAA,0.198
20,AACAATTA,0.297
21,CGTAACAG,0.205
22,ATCCCCGC,0.249
23,TATTGGAA,-0.00217
24,AGTTATAA,0.133
25,CGTTTTAA,0.319
26,CCGAATAG,-0.0705

row,Sequence,PBM E-score
1,AACCCTGA,0.305
2,GCTTGTGA,-0.0847
3,GGACTAGA,-0.124
4,ATTAAACG,0.155
5,ACCGCTCA,-0.0178
6,CAATCTCC,-0.00169
7,GGTTTAAA,0.211
8,TCGTCTCA,0.134
9,CGCAATCA,0.0872
10,GCAAAGCA,-0.148
11,AAGTTACG,0.0247
12,CGGGGGAA,0.0885
13,GTAAAAAA,0.217
14,ACGTAAAG,0.0191
15,GCTTAAAA,0.31
16,GTCCAAAA,0.123
17,CCTTATTA,0.187
18,AATAATAG,0.0434
19,GTGAACGA,0.047
20,ATAGGGCA,-0.109
21,ACTGGGCC,-0.244
22,CTTTTATA,0.0308
23,CTGTGAGA,-0.0675
24,AAACAGTG,0.309
25,AAAAAATA,0.267
26,AGTCCACA,-0.173

row,Sequence,PBM E-score
1,AAAAACCC,0.0736
2,CTGTGAAG,0.00467
3,ATAATTAT,0.195
4,CAGTTTAC,-0.053
5,GCCACAGC,-0.299
6,TACCTATA,0.106
7,TTCAAGAA,0.247
8,GCAGGTAA,0.0649
9,CCTGAAAG,-0.179
10,AACCAATC,0.259
11,AGCTAGCT,-0.0845
12,AAATTTTG,0.0681
13,GCCTCCCC,0.305
14,CAATATGA,0.0995
15,TATTCAGA,0.029
16,CAGGGCCC,-0.148
17,ACAGTTTG,0.016
18,AATGAAAT,0.231
19,CATGGCAA,0.0424
20,CATATATC,0.0851
21,ATTTTGTC,0.114
22,CGTGAAAG,0.0979
23,CAAACCCA,0.262
24,ATGAATGA,0.192
25,ACATCTTG,-0.151
26,GGTAGAAC,-0.101

row,Sequence,PBM E-score
1,ATGTATCA,0.344
2,GCGATGCA,-0.234
3,AGTGAAAT,0.0994
4,CGTGTAAG,-0.0021
5,GTAGCCAC,-0.27
6,ATCAGGGG,-0.128
7,GATGAAAA,0.281
8,ACCAGTTC,0.0206
9,AAAAAAAC,0.331
10,CCCGTCTA,-0.125
11,TCGGCCGA,0.0948
12,GGCCGACC,-0.123
13,CGCGGGGA,0.333
14,GGCTGAAA,0.27
15,TCTTACAA,0.0356
16,ATGTTTTG,0.335
17,ATAATTAA,0.276
18,CCGCGCGC,0.24
19,ACCGCGCT,-0.16
20,CCCCATTA,-0.193
21,GCGTTTAC,-0.0566
22,ACTTAGAT,-0.0771
